Reference: PubChem BioAssay (EPA / NIEHS)
“And” between values parts separate entries of the source, which are not always exact repeats. Identical values can stand only once. Some compounds were tested as several samples or in several runs, with calls that do not always agree. The source made the active and inactive calls. How the source made its calls: active means hit-call score of the fitted dose curve at least 0.9, where 1 is the maximum; inactive means score below 0.9.

The compounds below were run on Monokine induced gamma interferon (MIG), CXCL9 (gene 4283) (assay: BSK_BE3C_MIG: BioMAP Diversity Plus: BE3C Assay for Monokine induced gamma interferon (MIG) Biomarker Activity (AID 2283035)). Details: primary human bronchial epithelial cells; actives raise or lower the signal.
Experimental: BSK_BE3C is a cell-based, multiplexed-readout assay that uses bronchial epithelial cell, a human lung primary cell, with measurements taken at 24 hours after chemical dosing in a 96-well plate.BSK_BE3C_MIG is an assay component measured in the BSK_BE3C assay. It measures MIG antibody related to regulation of gene expression using ELISA technology.Data from the assay component BSK_BE3C_MIG was analyzed into 1 assay endpoint. This assay endpoint, BSK_BE3C_MIG, was analyzed with bidirectional fitting relative to DMSO as the negative control and baseline of activity. Using a type of binding reporter, gain or loss-of-signal activity can be used to understand changes in the signaling as they relate to the gene CXCL9. Furthermore, this assay endpoint can be referred to as a primary readout, because this assay has produced multiple assay endpoints where this one serves a signaling function. To generalize the intended target to other relatable targets, this assay endpoint is annotated to the cytokine intended target family, where the subfamily is chemotactic factor.
The levels of cell surface (or secreted, indicated by the prefix "s") biomarker endpoints were measured by ELISA. Overt cytotoxicity to cells in confluent adherent cultures (all systems other than the BT system) was assessed by measuring total protein levels using sulforhodamine B (SRB) staining in parallel cultures at the time of biomarker measurements, indicated as SRB endpoints. For proliferation assays for adherent cell types, individual cell types are cultured at sub-confluence and relative cell numbers quantified by SRB staining at time points optimized for each system (48 h: 3C and CASM3C systems; 72 h: BT and HDF3CGF systems; 96 h: SAg system). SRB was performed by staining cells with 0.1% SRB after fixation with 10% TCA and reading wells at 560 nm.Viability and proliferation of PBMC (T cells) was quantified by Alamar Blue reduction for the SAg and BT systems. For PBMC viability (referred to as PBMC Cytotoxicity within the assay endpoint names), cells were plated (75,000/well in a 96-well plate) and then chemical samples added for 1 h before addition of activators, SEB and TSST-1 (20 ng/mL final concentration each). Cells were incubated for 90 h. Then, Alamar Blue (20 uL/well) (Invitrogen, Cat DAL1100) was added for 6 h, and the plates were read with a fluorescence microplate reader at 546/580 nm (excitation/emission). For PBMC proliferation, cells were plated and activated as above but incubated for only 16 h prior to addition of Alamar Blue. Plates were read after 6 h.

Structure (SMILES) | outcome | AC50
CC1(C)[C@H](C(=O)O[C@H](C#N)c2cccc(Oc3ccccc3)c2)[C@@H]1C=C(Br)Br | inactive | –
O=[N+]([O-])C=Cc1ccccc1 | – | 3.89 µM (active)
CCCCCCCCCCCC#N | inactive | –
O=P1(NCCCl)OCCCN1CCCl (centres undefined) | inactive | –
COCC(=O)N(c1c(C)cccc1C)N1CCOC1=O | inactive | –
[Cd+2].[Cl-].[Cl-] | inactive | –
CC(C)CCCCCCCOC(=O)c1ccccc1C(=O)OCCCCCCCC(C)C | inactive | –
c1ccc(Nc2ccc3ccccc3c2)cc1 | inactive | –
O=S(=O)(c1ccccc1)c1ccccc1 | inactive | –
C=CCN(CC=C)C(=O)C(Cl)Cl | inactive | –
O=C(CCl)c1ccccc1 | – | 36.5 µM (active)
Nc1ccc(-c2ccc(N)c(N)c2)cc1N | inactive | –
N#CCCCCC#N | inactive | –
CCc1cc(C)cc(CC)c1-c1c(OC(=O)C(C)(C)C)n2n(c1=O)CCOCC2 | inactive | –
Oc1cc(Cl)ccc1Cl | inactive | –
CCCOC(=O)c1ccccc1C(=O)OCCC | inactive | –
CNC(=O)Oc1cc(C)c(SC)c(C)c1 | inactive | –
Oc1ccc(C2(c3ccc(O)cc3)c3ccccc3-c3ccccc32)cc1 | – | 5.44 µM (active) and 5.43 µM (active)
O=C1C=CC(=O)C=C1 | inactive | –

Structure (SMILES) | outcome | AC50
C=CC(=O)OCC(CC)CCCC (centres undefined) | inactive | –
O=c1[nH]c(Cl)c(Cl)cc1Cl | inactive | –
Clc1ccc(-c2ccccc2)cc1 | inactive | –
Cc1ccc(OP(=O)(Oc2ccc(C)cc2)Oc2ccc(C)cc2)cc1 (tested in a mixture with another compound) | inactive | –
O=c1c2ccccc2c(=O)c2c1cc(Cl)c1[nH]c3c([nH]c12)c(Cl)cc1c(=O)c2ccccc2c(=O)c13 | inactive | –
CC(C)(C)C(O)C(Oc1ccc(-c2ccccc2)cc1)n1cncn1 (centres undefined) | inactive | –
O=C1C(Cl)=C(Cl)C(=O)C(Cl)=C1Cl | – | 35.6 µM (active)
CCC(C)c1cc([N+](=O)[O-])cc([N+](=O)[O-])c1OC(=O)C=C(C)C (centres undefined) | – | 35.1 µM (active)
COc1ccc(CO)cc1 | inactive | –
O=C(O)CCCc1ccc(N(CCCl)CCCl)cc1 | inactive | 28.9 µM (active)
CC(=O)/C=C/c1ccccc1 | inactive | –
O=[N+]([O-])O | inactive | –
CC(C)COP(=O)(OCC(C)C)OCC(C)C | inactive | –
O=[N+]([O-])c1ccc(Cl)cc1 | inactive | –
CC(C)(c1cc(Cl)c(O)c(Cl)c1)c1cc(Cl)c(O)c(Cl)c1 | – | 7.45 µM (active)
CCCC[N+](CCCC)(CCCC)CCCC | inactive | –
CC(C)CCCCCCCOP(=O)(Oc1ccccc1)Oc1ccccc1 | inactive | –
CC(C)(C)C(=O)CCl | inactive | –
COC(C)(C)CCC[C@H](C)C/C=C/C(C)=C/C(=O)OC(C)C | inactive | –
